From PubChem BioAssay (Tox21)
Inconclusive results are not listed. Where a call stands in place of a potency, no number is given. Activity calls are given as the source filed them. The call rests on the fitted dose curve; in most records, active means well fitted curve in the direction sought with a large enough effect in the repeat runs; inconclusive means weak or mixed curves; inactive means no such curve, though single readings can be large; an effect the other way counts as inactive or inconclusive.

What was measured:
[1] = target: Cytochrome P450 2C19 (Homo sapiens) (UniProt P33261); test: Cytochrome P450 Family 2 Subfamily C Member 19 (CYP2C19) small molecule antagonists: luciferase reporter qHTS assay (AID 1671197); further: nearly all actives have a fitted effect of over 65% in size; further: potency means the concentration at half of the fitted maximal effect
Cytochrome P450 2C19 (Homo sapiens), sequence (P33261 whole entry, looked up): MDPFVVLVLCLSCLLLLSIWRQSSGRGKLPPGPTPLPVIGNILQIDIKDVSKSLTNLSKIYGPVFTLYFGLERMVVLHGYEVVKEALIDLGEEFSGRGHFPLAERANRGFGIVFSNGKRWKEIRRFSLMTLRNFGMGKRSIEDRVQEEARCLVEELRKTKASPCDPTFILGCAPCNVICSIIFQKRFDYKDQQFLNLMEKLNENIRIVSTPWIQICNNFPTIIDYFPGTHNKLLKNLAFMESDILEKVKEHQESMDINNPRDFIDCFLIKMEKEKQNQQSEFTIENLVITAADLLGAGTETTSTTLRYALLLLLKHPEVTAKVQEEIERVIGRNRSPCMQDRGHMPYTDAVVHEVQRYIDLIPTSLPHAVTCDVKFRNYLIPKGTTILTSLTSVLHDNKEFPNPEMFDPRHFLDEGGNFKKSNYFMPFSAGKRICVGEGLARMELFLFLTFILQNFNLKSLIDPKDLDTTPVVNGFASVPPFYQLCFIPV
In short: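 P450-Glo CYP2C19 screening system; proluciferin substrate; DMSO compound stocks; 10 min RT preincubation; NADPH regeneration, 1 h at 37C; luciferin detection reagent, 20 min RT; luminescence as RLU.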

[2] = target: Voltage-gated inwardly rectifying potassium channel KCNH2 (Homo sapiens) (UniProt Q12809); test: Human Ether-a-go-go-Related Gene (hERG) channel small molecule antagonists: fluorescence cell-based qHTS assay (AID 1671200);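 further: hERG-expressing U2OS cells given a thallium stimulus after FluxOR II dye loading; series mostly up to about 77 µM; nearly all actives have a fitted effect of over 50% in size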
Voltage-gated inwardly rectifying potassium channel KCNH2 (Homo sapiens), sequence (Q12809 whole entry, looked up): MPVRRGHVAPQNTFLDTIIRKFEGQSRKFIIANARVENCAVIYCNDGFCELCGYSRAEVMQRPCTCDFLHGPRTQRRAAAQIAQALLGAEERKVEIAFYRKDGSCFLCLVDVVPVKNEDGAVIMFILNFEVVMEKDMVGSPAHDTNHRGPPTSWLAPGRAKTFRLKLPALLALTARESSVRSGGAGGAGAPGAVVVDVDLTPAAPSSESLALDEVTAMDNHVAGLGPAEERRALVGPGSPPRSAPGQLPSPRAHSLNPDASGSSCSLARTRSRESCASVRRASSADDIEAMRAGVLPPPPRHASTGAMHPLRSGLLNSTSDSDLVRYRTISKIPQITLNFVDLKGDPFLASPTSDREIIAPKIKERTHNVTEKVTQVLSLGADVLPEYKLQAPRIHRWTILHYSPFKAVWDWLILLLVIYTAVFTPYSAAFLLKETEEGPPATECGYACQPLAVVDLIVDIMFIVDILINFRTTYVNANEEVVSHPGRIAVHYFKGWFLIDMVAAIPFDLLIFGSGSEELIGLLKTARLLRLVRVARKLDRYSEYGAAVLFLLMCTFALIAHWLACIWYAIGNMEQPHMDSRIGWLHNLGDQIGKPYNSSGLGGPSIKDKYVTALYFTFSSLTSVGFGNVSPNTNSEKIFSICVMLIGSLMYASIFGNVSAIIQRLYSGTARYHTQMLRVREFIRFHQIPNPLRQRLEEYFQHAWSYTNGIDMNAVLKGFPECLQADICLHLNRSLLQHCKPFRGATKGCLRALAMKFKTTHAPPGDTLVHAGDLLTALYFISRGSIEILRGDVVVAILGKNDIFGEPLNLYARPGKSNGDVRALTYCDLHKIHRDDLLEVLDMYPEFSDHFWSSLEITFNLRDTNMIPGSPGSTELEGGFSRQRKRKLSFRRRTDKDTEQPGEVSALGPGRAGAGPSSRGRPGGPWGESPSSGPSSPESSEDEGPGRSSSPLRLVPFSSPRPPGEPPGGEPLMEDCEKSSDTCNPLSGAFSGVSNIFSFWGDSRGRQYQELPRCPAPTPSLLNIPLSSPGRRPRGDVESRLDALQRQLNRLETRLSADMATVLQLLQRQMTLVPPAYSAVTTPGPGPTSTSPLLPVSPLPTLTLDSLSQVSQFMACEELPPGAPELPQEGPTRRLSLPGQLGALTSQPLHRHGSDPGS
In short: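 Cell line hERG-U2OS; dye FluxOR II, 1 h RT dark; Tl+ stimulus; ex 480/em 540 nm, read each second for 2 min.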

[3] = target: Cytochrome P450 3A4 (Homo sapiens) (UniProt P08684); test: Cytochrome P450 Family 3 Subfamily A Member 4 (CYP3A4) small molecule antagonists: luciferase reporter qHTS assay (AID 1671201); further: nearly all actives have a fitted effect of over 50% in size; further: potency means the concentration at half of the fitted maximal effect
Cytochrome P450 3A4 (Homo sapiens), sequence (P08684 whole entry, looked up): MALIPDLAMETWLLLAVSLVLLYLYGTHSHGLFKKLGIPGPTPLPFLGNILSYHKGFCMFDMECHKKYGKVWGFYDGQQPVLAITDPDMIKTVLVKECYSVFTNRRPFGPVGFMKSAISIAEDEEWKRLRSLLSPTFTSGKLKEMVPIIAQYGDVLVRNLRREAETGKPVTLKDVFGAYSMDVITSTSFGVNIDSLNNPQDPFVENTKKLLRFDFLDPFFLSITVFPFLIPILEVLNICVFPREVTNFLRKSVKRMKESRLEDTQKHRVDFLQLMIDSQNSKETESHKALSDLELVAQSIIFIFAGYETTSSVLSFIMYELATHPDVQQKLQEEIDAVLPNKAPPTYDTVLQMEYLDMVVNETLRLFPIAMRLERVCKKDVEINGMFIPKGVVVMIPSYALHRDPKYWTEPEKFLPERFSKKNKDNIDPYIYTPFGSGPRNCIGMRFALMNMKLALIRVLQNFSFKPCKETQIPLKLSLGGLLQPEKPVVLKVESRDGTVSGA
In short: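 Room-temperature assay throughout: 10 min compound–enzyme/substrate preincubation, 1 h reaction after NADPH regeneration solution, 20 min detection. Luciferin formed from proluciferin substrate is quantified by luminescence.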

[4] = target: Cytochrome P450 2C9 (Homo sapiens) (UniProt P11712); test: Cytochrome P450 Family 2 Subfamily C Member 9 (CYP2C9) small molecule antagonists: luciferase reporter qHTS assay (AID 1671198); further: nearly all actives have a fitted effect of over 50% in size; further: potency means the concentration at half of the fitted maximal effect
Cytochrome P450 2C9 (Homo sapiens), sequence (P11712 whole entry, looked up): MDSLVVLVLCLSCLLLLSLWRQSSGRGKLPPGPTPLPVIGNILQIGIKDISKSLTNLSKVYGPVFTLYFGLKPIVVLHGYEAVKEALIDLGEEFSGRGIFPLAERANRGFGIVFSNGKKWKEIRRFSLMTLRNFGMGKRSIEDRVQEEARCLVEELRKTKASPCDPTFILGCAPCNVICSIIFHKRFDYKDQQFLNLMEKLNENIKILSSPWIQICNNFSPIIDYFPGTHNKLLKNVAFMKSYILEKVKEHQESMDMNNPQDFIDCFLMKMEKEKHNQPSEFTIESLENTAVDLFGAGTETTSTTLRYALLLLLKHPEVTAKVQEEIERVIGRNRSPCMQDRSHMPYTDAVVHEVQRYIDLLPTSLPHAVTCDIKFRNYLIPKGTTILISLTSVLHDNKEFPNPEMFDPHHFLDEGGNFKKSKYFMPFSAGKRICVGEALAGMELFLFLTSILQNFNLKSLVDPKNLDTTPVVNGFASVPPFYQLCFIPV
In short: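 CYP2C9 activity was measured with a P450-Glo proluciferin substrate. Enzyme–substrate mix was held with compound for 10 min at room temperature, then NADPH regeneration solution was added for 1 h at 37C. Luciferin product was read as luminescence.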

[5] = target: Cytochrome P450 1A2 (Homo sapiens) (UniProt P05177); test: Cytochrome P450 Family 1 Subfamily A Member 2 (CYP1A2) small molecule antagonists: luciferase reporter qHTS assay (AID 1671199); further: nearly all actives have a fitted effect of over 50% in size; further: potency means the concentration at half of the fitted maximal effect
Cytochrome P450 1A2 (Homo sapiens), sequence (P05177 whole entry, looked up): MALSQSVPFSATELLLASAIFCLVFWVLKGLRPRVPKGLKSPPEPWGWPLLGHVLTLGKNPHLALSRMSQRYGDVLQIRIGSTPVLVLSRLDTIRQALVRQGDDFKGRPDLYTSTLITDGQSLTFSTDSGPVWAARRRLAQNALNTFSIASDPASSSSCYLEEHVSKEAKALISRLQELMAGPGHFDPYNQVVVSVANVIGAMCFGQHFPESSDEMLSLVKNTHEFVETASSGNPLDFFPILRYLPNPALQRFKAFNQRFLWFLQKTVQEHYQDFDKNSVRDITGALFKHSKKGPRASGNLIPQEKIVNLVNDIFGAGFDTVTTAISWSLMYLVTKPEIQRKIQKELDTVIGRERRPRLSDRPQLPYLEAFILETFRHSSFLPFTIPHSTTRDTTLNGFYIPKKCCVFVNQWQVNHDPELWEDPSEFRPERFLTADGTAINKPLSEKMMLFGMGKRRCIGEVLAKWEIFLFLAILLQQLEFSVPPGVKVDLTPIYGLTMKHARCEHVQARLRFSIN
In short: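 Signal from luciferin formed by CYP1A2 from a proluciferin substrate is read as luminescence, expressed in relative luminescence units. Compounds sit with enzyme 10 min, NADPH-driven reaction runs 1 h, all at room temperature.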

Structure (SMILES) | Potency [1] | Potency [2] | Potency [3] | Potency [4] | Potency [5]
CCOc1ccccc1OCC | 71 µM (active) | inactive | – | – | –
CCOC(=O)C(=O)CCCCCCl | 17.4 µM (active) | inactive | inactive | – | –
CO/N=C(\C(=O)N[C@@H]1C(=O)N2C(C(=O)O)=C(CSc3nc(=O)c(O)nn3C)CS[C@H]12)c1csc(N)n1 | inactive | inactive | inactive | – | –
Cc1coc2ccccc2c1=O | inactive | inactive | inactive | – | –
CNCCO | inactive | inactive | inactive | – | –
CC12CCC(C(=O)C1=O)C2(C)C (stereo not given) | inactive | inactive | inactive | – | –
CCCC(=O)O[C@]1(C(=O)CC)CC[C@H]2[C@@H]3CCC4=CC(=O)CC[C@]4(C)[C@H]3[C@@H](O)C[C@@]21C | – | inactive | – | 15.5 µM (active) | inactive
COc1cc2c(cc1OC)-c1cc3ccc(OC)c(OC)c3c[n+]1CC2 | – | inactive | – | inactive | 35.9 µM (active)
C[C@@H]1C[C@H]2[C@@H]3C[C@H](F)C4=CC(=O)C(Cl)=C[C@]4(C)[C@@]3(F)[C@@H](O)C[C@]2(C)[C@@]1(O)C(=O)CO | 8.71 µM (active) | inactive | – | – | –
Cc1ccc(C(=O)c2ccccc2)cc1 | 10 µM (active) | – | inactive | – | 31.7 µM (active)
O=C(O)c1cc(C(=O)O)cc(C(=O)O)c1 | – | inactive | inactive | inactive | inactive
CNC(=O)Nc1ccc(Cl)c(Cl)c1 | 28.3 µM (active) | inactive | – | – | –
CC1=NN(c2cc(S(=O)(=O)O)ccc2Cl)C(=O)C1N=Nc1ccccc1 (stereo not given) | – | inactive | inactive | inactive | inactive
CC(COc1ccccc1)NN (stereo not given) | inactive | inactive | inactive | – | –
CC(CC=O)CC(C)(C)C (stereo not given) | inactive | inactive | inactive | – | –
CCCCOCCOC(=O)CCCCCCCCC(=O)OCCOCCCC | 31.7 µM (active) | inactive | inactive | – | –
CCCn1cc[n+](C)c1C | inactive | inactive | inactive | – | –
NC(=O)NC1N=C([O][Al])NC1=O (stereo not given) | inactive | inactive | – | – | –
CCOc1ccc2nc(S(N)(=O)=O)sc2c1 | inactive | inactive | inactive | – | –
CCN1CCOCC1 | 22 µM (active) | inactive | inactive | – | –
CC(C)(C)OC(=O)c1cccc(N)c1 | 25.9 µM (active) | inactive | 16.3 µM (active) | – | –

Structure (SMILES) | Potency [1] | Potency [2] | Potency [3] | Potency [4] | Potency [5]
CC1OC1C1CCC2(C)OC2C1 (stereo not given) | – | inactive | – | inactive | inactive
C[N+](C)(CCOc1ccccc1)Cc1cccs1 | inactive | – | inactive | – | –
CC[N+](C)(CC)CCOC(=O)C1c2ccccc2Oc2ccccc21 | inactive | inactive | inactive | – | –
CC(C)(C#N)Nc1nc(Cl)nc(NC2CC2)n1 | – | inactive | 20 µM (active) | inactive | 39.9 µM (active)
CCCCCCCC1CCCC1=O (stereo not given) | 39.9 µM (active) | inactive | inactive | – | –
C=CC(=O)OCCCl | 81.5 µM (active) | inactive | inactive | – | –
C[C@H]1[C@H](NC(=O)/C(=N/OC(C)(C)C(=O)O)c2csc(N)n2)C(=O)N1S(=O)(=O)O (stereo in doubt) | inactive | inactive | inactive | – | –
COc1c(N2CCNC(C)C2)c(F)cc2c(=O)c(C(=O)O)cn(C3CC3)c12 (stereo not given) | inactive | inactive | inactive | – | –
CC(=O)NC(=O)c1ccccc1O | inactive | inactive | inactive | – | –
FB(F)F | – | inactive | – | inactive | inactive
CC(C)(C)C(=O)Oc1ccc(S(=O)(=O)Nc2ccccc2C(=O)NCC(=O)O)cc1 | inactive | inactive | inactive | – | –
Clc1cc(Cl)cc(Cl)c1 | – | inactive | inactive | inactive | inactive
CC1=C(C/C=C(\C)CCC[C@H](C)CCC[C@H](C)CCCC(C)C)C(=O)c2ccccc2C1=O | inactive | inactive | inactive | – | –
CCCCc1nc(Cl)c(CO)n1Cc1ccc(-c2ccccc2-c2nn[nH]n2)cc1 | inactive | inactive | – | – | –
Cc1ccc(-c2ccccc2C#N)cc1 | 17.4 µM (active) | inactive | – | – | –
Cc1ccc(C(=O)c2ccc(CC(=O)O)n2C)cc1 | inactive | inactive | inactive | – | –
CN(C)[C@@H]1C(=O)C(C(=O)NCN2CCCC2)=C(O)[C@@]2(O)C(=O)C3=C(O)c4c(O)cccc4[C@@](C)(O)C3C[C@@H]12 (stereo not given in full) | – | inactive | inactive | inactive | –
O=C1NC(=O)C2CC=CCC12 (stereo not given) | – | inactive | – | – | –
CCOC(=O)OC(C)OC1=C(C(=O)Nc2ccccn2)N(C)S(=O)(=O)c2ccccc21 (stereo not given) | – | inactive | inactive | – | inactive
CCCCCCCCCC[N+](C)(C)[O-] | – | inactive | inactive | – | –
CC(C)NNC(=O)c1ccncc1 | – | inactive | inactive | – | inactive
